# In the supplement of paper PMC8728848:
# About 410 targets per protein were measured; listed, in parts, are those with the strongest signals and a random draw of the rest.
# Experiments:
# Assay in all cases: glycan array binding signal (z-score within array); higher = stronger binding
# Settings in all cases: glycan notation: IUPAC condensed, linker removed
# [1] = target: Gal3S(b1-4)[Fuc(a1-3)]GlcNAc6S
# How it was run: (§1)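 Glycan array data came from 3228 arrays in the Consortium for Functional Glycomics database, and only arrays with an available protein sequence were kept. Glycan names were put into IUPAC-condensed notation, and columns mapping to the same glycan were averaged. The binding signal is a within-array Z-score, averaged across arrays of one protein sequence run at different concentrations or buffers and across linkers. A negative Z-score can be read as non-binding.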
# [2] = target: GlcNAc(a1-3)Gal(b1-4)GlcNAc
# How it was run: as §1
# [3] = target: GlcNAc(a1-4)Gal(b1-3)GlcNAc
# How it was run: as §1
# [4] = target: GlcNAc(b1-3)Gal(b1-4)GlcNAc(b1-6)[GlcNAc(b1-3)]Gal(b1-4)GlcNAc
# How it was run: as §1
# [5] = target: Man(a1-2)Man(a1-2)Man(a1-3)Man
# How it was run: as §1
# [6] = target: Neu5Ac(a2-3)Gal(b1-3)GlcNAc
# How it was run: as §1
# [7] = target: Neu5Ac(a2-3)Gal(b1-4)GlcNAc(b1-3)Gal(b1-3)GlcNAc
# How it was run: as §1
# [8] = target: Neu5Ac(a2-3)Gal(b1-4)[Fuc(a1-3)]GlcNAc
# How it was run: as §1
# [9] = target: Neu5Ac(a2-6)Gal(b1-4)GlcNAc(b1-2)Man(a1-3)[GlcNAc(b1-2)Man(a1-6)]Man(b1-4)GlcNAc(b1-4)GlcNAc
# How it was run: as §1
# [10] = target: Neu5Ac(a2-6)Gal(b1-4)GlcNAc(b1-3)Gal(b1-3)GlcNAc
# How it was run: as §1
# [11] = target: Neu5Ac(a2-8)Neu5Ac(a2-3)[GalNAc(b1-4)]Gal(b1-4)Glc
# How it was run: as §1
# [12] = target: Neu5Ac9Ac(a2-3)Gal(b1-4)GlcNAc
# How it was run: as §1
# [13] = target: Neu5Ac9Ac(a2-6)Gal(b1-4)GlcNAc
# How it was run: as §1
# [14] = target: Neu5Gc(a2-3)Gal(b1-4)GlcNAc(b1-3)Gal(b1-4)GlcNAc(b1-2)Man(a1-3)[Neu5Gc(a2-3)Gal(b1-4)GlcNAc(b1-3)Gal(b1-4)GlcNAc(b1-2)Man(a1-6)]Man(b1-4)GlcNAc(b1-4)GlcNAc
# How it was run: as §1
binder,measurement,setting,value
Epa10 (protein) MNEKIFRYLTLLFLFELARSLPVEDKLNIKKVFEKRAVDFTPFAHYPRPEGCSSPPNSVSVGLHMNLYNYPYLYVKPSTKGMFTNDTNSDADGETDGDSAGGIEGRAGQCWNPEYQDPNFPRFGYKQYGEFGASDNVNGDISWDHNEFTEGCKPVLAALPPGYNYPDEITFSNFTMVLSGYFKPKTSGVYKFELKADDFILFNFGAKNAFECCNREESIDNFGPYVAYAMWPNQADQELEVYLFEDSYYPLRLFYNNRDYHSKFKIGFYPPGQTTITFDFDGYLFMLDDTGNECRDSIRYRTVCDDKVVDDTTYSTRYSTSMVPGGGSDVITIYYIRMKCEEEDCLGQWDPINNVCYSPDDCADDGGYWNGQMCDQSCKLEGGIVNPDTGDCDKSCIESGGFLDENGNCDTTCRDDGGMLVEGQCDYQCKEAGGILVGDHCDTTCVDSGGKLNEDGTCDHSCRDQGGQLDENGECDTSCKDSGGMLIEGECDTSCKDEGGQLDDNNECINHCKDQGGIIDENGNCDTSCKDSGGKLDESGACDTSCRDDGGIIDENGNCNTTCRDDGGIIVGDHCDTSCRDAGGILIEDHCDTTCRDSGGKLNEDGTCDHSCRDQGGQLDENGKCDYSCKNGGGKLDEDGNCDMSCKENGGKLDENGDCDLSCKEDGGKLDGNGDCDYSCKEEGGVIDESGNCNTTCKDSGGQIIDGECNYGCIEVGGVVIDGECDTSCIDSGGILDGDGNCDRSCIESGGVLEDGACNTTCRDSGGQLNVDGTCDTSCRDDGGMLVEGQCDYQCKEAGGILEDGECVFPPTSSSTSETSSTTDQSSLQSDDSSMESSSTPMDSSTIESSSSEIITSESESESVPIASSSSEVMTSESESESIPILTSSSEIPIASSSSEIPVASSSSEIIIPESESESVPVASSSSEIPIASSSSEIPVASSSSEIPVASSSSEIIIPESESESIPIESTSSEAVSSRSESDSSYPTPTPTTTTITTWPNPIQPTTSNSSPIVSSSTETPGIAESSSRISDLESSRRTSILGDDRTRTRTTITSTITEDGQIITITTTVTGFVPEPTGETEGNGSDDENPENPIENNTDENEFLDPEFTDDIPDDPAGPEDNGNGPVNPEQGNDNDPVNLEDSGNNGAVNPEQAPVNDEDNGGNDPVNPEQDNNNGPANPGQDSTNGSGNSDQIDNNPPTPEENAGDGNSNGNDPADPSRRTSILGDERTRASPGGTSQPTGANGNVNGNSPGANVNGGGTGNSNNNNNNNNNNNNGNAPNGGDGSNGDANQGPSRRTSLLGDERTRAGQAAPTGGSSPDNGIAGDTSNNGGAIVSQQVDDGGAGSPRRTSILGDVRSRTTLNGEVLNFEGSGVRRAVAGNLALPLMMVGLVFNL,glycan array binding signal (z-score),[1],-0.35
same,glycan array binding signal (z-score),[2],-0.222
same,glycan array binding signal (z-score),[3],-0.238
same,glycan array binding signal (z-score),[4],-0.312
same,glycan array binding signal (z-score),[5],-0.264
same,glycan array binding signal (z-score),[6],-0.234
same,glycan array binding signal (z-score),[7],-0.284
same,glycan array binding signal (z-score),[8],-0.278
same,glycan array binding signal (z-score),[9],-0.287
same,glycan array binding signal (z-score),[10],-0.258
same,glycan array binding signal (z-score),[11],-0.27
same,glycan array binding signal (z-score),[12],-0.271
same,glycan array binding signal (z-score),[13],-0.297
same,glycan array binding signal (z-score),[14],-0.292
